Test results as given in PubChem BioAssay (EPA / NIEHS).
Inconclusive results are not listed. Some structures have more than one record in an assay (separate samples or runs), and their calls can disagree. Activity calls are given as the source filed them. The calls were made as follows, unless noted: active = hit-call score of the fitted dose curve at least 0.9, where 1 is the maximum; inactive = score below 0.9.

Tests used:
[1] = biological target: Bile acid receptor (Homo sapiens) (UniProt Q96RI1); test: OT_FXR_FXRSRC1_1440: Odyssey Thera (OT) 24-hour HEK293T Protein-Complementation Assay for Farnesoid X receptor/SRC-1 Co-activator (AID 2283384; active = hit-call score of the fitted dose curve at least 0.9, where 1 is the maximum)
Method in brief: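 Cell-based binding reporter: interaction of FXR with SRC-1 brings reporter fragments together, giving a fluorescence signal read 24 h after dosing of HEK293T cells.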

[2] = biological target: Peroxisome proliferator-activated receptor gamma (Homo sapiens) (UniProt P37231); test: OT_PPARg_PPARgSRC1_0480: Odyssey Thera (OT) 8-hour Protein-Complementation Assay for Peroxisome Proliferator-activated Receptor Gamma / SRC-1 Co-activator (AID 2283387; active = hit-call score of the fitted dose curve at least 0.9, where 1 is the maximum;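 also: nuclear to cytoplasmic split Venus YFP fluorescence ratio reporting PPARg SRC-1 interaction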)
Method in brief: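 Read-out: 488 nm N/C fluorescence ratio from complemented Venus YFP fragments, ≥350 cells per image, gain-of-signal fitted against DMSO baseline. Fusions of PPARg/SRC-1 with IFP1/IFP2 expressed transiently in HEK293T; compounds applied 8 h.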

[3] = biological target: Peroxisome proliferator-activated receptor gamma (Homo sapiens) (UniProt P37231); test: OT_PPARg_PPARgSRC1_1440: Odyssey Thera (OT) 24-hour Protein-Complementation Assay for Peroxisome Proliferator-activated Receptor Gamma/ SRC-1 Co-activator (AID 2283388; active = hit-call score of the fitted dose curve at least 0.9, where 1 is the maximum;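 also: nuclear to cytoplasmic ratio of reconstituted Venus YFP fluorescence in fixed imaged cells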)
Method in brief: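 Readout: nuclear-to-cytoplasmic 488 nm fluorescence ratio, ≥350 cells per image, 8 images per well, after 24 h compound exposure of HEK293T expressing PPARg/SRC-1 split-YFP fusions. Activity fitted in positive direction against DMSO.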

[4] = biological target: Retinoic acid receptor RXR-alpha (Homo sapiens) (UniProt P19793); test: OT_NURR1_NURR1RXRa_0480: Odyssey Thera (OT) 8-hour HEK293T Protein Complementation Assay for Nurr1/retinoid X receptor (RXR) (AID 2283385; active = hit-call score of the fitted dose curve at least 0.9, where 1 is the maximum)
Method in brief: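 Compounds are applied to HEK293T cells carrying Nurr1 and RXRα linked to reporter fragments. After 8 h, fluorescence intensity reports heterodimer formation, with DMSO as baseline.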

[5] = biological target: Retinoic acid receptor RXR-alpha (Homo sapiens) (UniProt P19793); test: OT_NURR1_NURR1RXRa_1440: Odyssey Thera (OT) 24-hour HEK293T Protein Complementation Assay for Nurr1/retinoid X receptor (RXR) (AID 2283386; active = hit-call score of the fitted dose curve at least 0.9, where 1 is the maximum)
Method in brief: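 Measured as fluorescence from a reconstituted split reporter, this 24 h HEK293T complementation assay scores compound-induced gain of Nurr1/RXRα association relative to DMSO.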

[6] = CEETOX_H295R_OHPREG: CeeTox H295R High-throughput Steroidogenesis Assay for OH-Pregnenolone (OHPREG) (AID 2283434); settings: actives raise or lower the signal
Method in brief: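 Hormone levels in spent medium were measured by tandem mass spectrometry following liquid-liquid extraction. Cells (H295R) had been forskolin-stimulated (10 uM, 48 h) before a 48 h chemical exposure at 0.1% DMSO, with activity fitted in both directions against DMSO.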

[7] = CEETOX_H295R_OHPROG: CeeTox H295R High-throughput Steroidogenesis Assay for OH-Progesterone (OHPROG) (AID 2283435); settings: actives raise or lower the signal;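 as to AC50: human adrenal H295R cells primed 48 h with 10 µM forskolin; 17alpha-hydroxyprogesterone secreted into medium measured by HPLC-MS/MS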
Method in brief: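 Secreted 17alpha-hydroxyprogesterone is read by tandem MS from media of forskolin-primed H295R cells dosed with chemical for 48 h. Activity is fitted in both directions against DMSO baseline; cytotoxic concentrations are re-tested diluted.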

[8] = CEETOX_H295R_ESTRADIOL: CeeTox H295R High-throughput Steroidogenesis Assay for Estradiol (AID 2283440); settings: actives raise or lower the signal;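 also: estradiol secreted into medium quantified by LC-MS/MS after dansyl derivatisation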
Method in brief: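 H295R, 48 h forskolin (10 uM) prestim → 48 h compound, 0.1% DMSO final. Estradiol in medium: MTBE extraction, dansyl chloride derivatization, LC-MS/MS. Fit bidirectional vs DMSO baseline; MTT viability in same wells.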

[9] = read-out: Tumor necrosis factor receptor superfamily member 6 (Homo sapiens) (UniProt P25445); test: LTEA_HepaRG_FAS: Life Technologies and Expression Analysis (LTEA) Assay for Fas cell surface death receptor (FAS) using HepaRG (AID 2283447); settings: mRNA level, 48 h; actives raise or lower the signal
Method in brief: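 FAS transcript level was measured by TaqMan qRT-PCR against three housekeeping genes after 48 h chemical exposure. Cells were HepaRG, 0.5% DMSO vehicle, with a top concentration of 100 uM and half-log dilutions over eight points, in duplicate.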

[10] = read-out: Fatty acid synthase (Homo sapiens) (UniProt P49327); test: LTEA_HepaRG_FASN: Life Technologies and Expression Analysis (LTEA) Assay for Fatty Acid Synthase (FASN) using HepaRG (AID 2283448); settings: mRNA level, 48 h; actives raise or lower the signal;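 as to AC50: differentiated human HepaRG liver cells in serum-free induction medium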
Method in brief: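 Transcript-level assay: HepaRG liver cells are treated for 48 h across an eight-point range topping at 100 uM, and FASN mRNA, normalized to three housekeeping genes, is compared with DMSO controls in both directions.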

[11] = read-out: Cyclin Dependent Kinase Inhibitor 1A (CDKN1A), CDKN1A (gene 1026); test: LTEA_HepaRG_CDKN1A: Life Technologies and Expression Analysis (LTEA) Assay for Cyclin Dependent Kinase Inhibitor 1A (CDKN1A) using HepaRG (AID 2283450); settings: mRNA level, 48 h; actives raise or lower the signal
Method in brief: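 HepaRG, 48 h dosing, 8-pt half-log series from 100 uM top, 0.5% DMSO vehicle, duplicates. Readout: TaqMan qRT-PCR of CDKN1A transcript, housekeeping-normalized (ACTB, GAPDH, POLR2A). Up/down curve fit relative to DMSO.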

[12] = read-out: Cyclin D1 (CCND1), CCND1 (gene 595); test: LTEA_HepaRG_CCND1: Life Technologies and Expression Analysis (LTEA) Assay for Cyclin D1 (CCND1) using HepaRG (AID 2283451); settings: mRNA level, 48 h; actives raise or lower the signal
Method in brief: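 qRT-PCR (Fluidigm 96.96 array) read-out of transcript level, housekeeping-normalized (ACTB/GAPDH/POLR2A). HepaRG cells, 48 h chemical exposure, 8-point half-log series from 100 uM, 0.5% DMSO vehicle; gain or loss relative to DMSO baseline.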

[13] = read-out: catalase (CAT), CAT (gene 847); test: LTEA_HepaRG_CAT: Life Technologies and Expression Analysis (LTEA) Assay for catalase (CAT) using HepaRG (AID 2283452); settings: mRNA level, 48 h; actives raise or lower the signal
Method in brief: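 Expression of CAT was quantified by TaqMan qRT-PCR with ACTB/GAPDH/POLR2A normalization after 48 h chemical exposure of HepaRG. Eight-point half-log series, top 100 uM, in 0.5% DMSO; gain or loss fitted against vehicle.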

[14] = read-out: flavin-containing dimethylaniline monooxygenases 3 (FMO3), FMO3 (gene 2328); test: LTEA_HepaRG_FMO3: Life Technologies and Expression Analysis (LTEA) Assay for flavin-containing dimethylaniline monooxygenases 3 (FMO3) using HepaRG (AID 2283453); settings: mRNA level, 48 h; actives raise or lower the signal;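 as to AC50: differentiated human HepaRG liver cells in serum-free induction medium; FMO3 transcript by TaqMan qRT-PCR normalized to ACTB GAPDH and POLR2A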
Method in brief: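 HepaRG, 48 h exposure, 8-pt half-log series from 100 uM, 0.5% DMSO vehicle, duplicates; FMO3 transcript by Fluidigm TaqMan qRT-PCR, housekeeping-normalized; gain/loss fit vs DMSO.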

[15] = CEETOX_H295R_ANDR: CeeTox H295R High-throughput Steroidogenesis Assay for Androstenedione (ANDR) (AID 2283436); settings: actives raise or lower the signal;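 also: human H295R adrenal cells exposed for 48 h with androstenedione measured in medium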
Method in brief: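 Read-out is androstenedione secreted into medium, measured by tandem mass spectrometry after liquid-liquid extraction. Cells were H295R, dosed for 48 h per modified OECD 456; activity fitted in both directions relative to DMSO.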

[16] = CEETOX_H295R_CORTIC: CeeTox H295R High-throughput Steroidogenesis Assay for Corticosterone (CORTIC) (AID 2283437); settings: actives raise or lower the signal;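 also: corticosterone secreted into medium quantified by mass spectrometry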;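 as to AC50: human H295R adrenal cells prestimulated with forskolin before chemical exposure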
Method in brief: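 Corticosterone secreted into medium is measured by reverse-phase HPLC with tandem MS following liquid-liquid extraction. Cells are forskolin-stimulated (10 uM, 48 h) before 48 h test exposure; activity fitted in both directions against DMSO.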

[17] = CEETOX_H295R_CORTISOL: CeeTox H295R High-throughput Steroidogenesis Assay for Cortisol (AID 2283438); settings: actives raise or lower the signal;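 also: cortisol secreted into medium quantified by LC-MS/MS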
Method in brief: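 Human adrenocortical H295R cells (passage ≤10) received test chemicals for 48 h after forskolin priming. Secreted cortisol was measured by LC-MS/MS.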

[18] = CEETOX_H295R_DOC: CeeTox H295R High-throughput Steroidogenesis Assay for DOC (AID 2283439); settings: actives raise or lower the signal
Method in brief: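 Secreted DOC was quantified from H295R media by HPLC-MS/MS after 48 h chemical exposure following 48 h forskolin (10 uM) prestimulation. Values were fitted in both directions relative to DMSO, the negative control and baseline.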

[19] = read-out: Cyclin D2 (CCND2), CCND2 (gene 894); test: LTEA_HepaRG_CCND2: Life Technologies and Expression Analysis (LTEA) Assay for Cyclin D2 (CCND2) using HepaRG (AID 2283449); settings: mRNA level, 48 h; actives raise or lower the signal
Method in brief: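 Read-out is CCND2 mRNA level measured by qRT-PCR in human HepaRG liver cells and normalised to three housekeeping genes. Chemicals were applied for 48 h at up to 100 uM, with gain or loss fitted relative to 0.5% DMSO.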

Measured: AC50

Retinoic acid receptor RXR-alpha (Homo sapiens), sequence (P19793 whole entry, looked up, the tested form may be a part): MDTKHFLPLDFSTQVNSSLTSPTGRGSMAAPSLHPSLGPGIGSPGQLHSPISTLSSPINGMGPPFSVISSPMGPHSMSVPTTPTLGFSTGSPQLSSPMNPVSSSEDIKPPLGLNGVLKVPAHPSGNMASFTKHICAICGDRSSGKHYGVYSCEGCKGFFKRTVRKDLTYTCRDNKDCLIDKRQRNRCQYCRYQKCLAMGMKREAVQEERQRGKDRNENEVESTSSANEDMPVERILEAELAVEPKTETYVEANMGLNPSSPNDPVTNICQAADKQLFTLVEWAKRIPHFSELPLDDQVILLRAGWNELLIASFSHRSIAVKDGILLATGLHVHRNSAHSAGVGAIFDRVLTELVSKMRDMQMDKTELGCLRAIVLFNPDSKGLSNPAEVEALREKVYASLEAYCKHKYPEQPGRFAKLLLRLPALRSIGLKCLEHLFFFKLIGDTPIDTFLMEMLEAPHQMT
Peroxisome proliferator-activated receptor gamma (Homo sapiens), sequence (P37231 whole entry, looked up, the tested form may be a part): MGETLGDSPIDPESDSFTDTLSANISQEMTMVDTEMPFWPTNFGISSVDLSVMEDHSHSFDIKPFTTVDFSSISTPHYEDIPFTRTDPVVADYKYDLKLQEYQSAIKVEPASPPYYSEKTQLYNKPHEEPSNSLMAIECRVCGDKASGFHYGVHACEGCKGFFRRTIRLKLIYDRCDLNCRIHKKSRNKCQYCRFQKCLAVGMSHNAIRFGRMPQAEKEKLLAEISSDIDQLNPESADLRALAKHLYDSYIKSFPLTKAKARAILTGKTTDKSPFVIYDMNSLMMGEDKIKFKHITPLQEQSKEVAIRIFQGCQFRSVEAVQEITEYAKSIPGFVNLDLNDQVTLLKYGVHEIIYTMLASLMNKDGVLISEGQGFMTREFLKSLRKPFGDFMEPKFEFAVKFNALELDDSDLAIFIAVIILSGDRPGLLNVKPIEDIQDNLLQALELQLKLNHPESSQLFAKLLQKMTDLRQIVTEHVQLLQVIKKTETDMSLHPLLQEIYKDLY
Fatty acid synthase (Homo sapiens), sequence (P49327 whole entry, looked up): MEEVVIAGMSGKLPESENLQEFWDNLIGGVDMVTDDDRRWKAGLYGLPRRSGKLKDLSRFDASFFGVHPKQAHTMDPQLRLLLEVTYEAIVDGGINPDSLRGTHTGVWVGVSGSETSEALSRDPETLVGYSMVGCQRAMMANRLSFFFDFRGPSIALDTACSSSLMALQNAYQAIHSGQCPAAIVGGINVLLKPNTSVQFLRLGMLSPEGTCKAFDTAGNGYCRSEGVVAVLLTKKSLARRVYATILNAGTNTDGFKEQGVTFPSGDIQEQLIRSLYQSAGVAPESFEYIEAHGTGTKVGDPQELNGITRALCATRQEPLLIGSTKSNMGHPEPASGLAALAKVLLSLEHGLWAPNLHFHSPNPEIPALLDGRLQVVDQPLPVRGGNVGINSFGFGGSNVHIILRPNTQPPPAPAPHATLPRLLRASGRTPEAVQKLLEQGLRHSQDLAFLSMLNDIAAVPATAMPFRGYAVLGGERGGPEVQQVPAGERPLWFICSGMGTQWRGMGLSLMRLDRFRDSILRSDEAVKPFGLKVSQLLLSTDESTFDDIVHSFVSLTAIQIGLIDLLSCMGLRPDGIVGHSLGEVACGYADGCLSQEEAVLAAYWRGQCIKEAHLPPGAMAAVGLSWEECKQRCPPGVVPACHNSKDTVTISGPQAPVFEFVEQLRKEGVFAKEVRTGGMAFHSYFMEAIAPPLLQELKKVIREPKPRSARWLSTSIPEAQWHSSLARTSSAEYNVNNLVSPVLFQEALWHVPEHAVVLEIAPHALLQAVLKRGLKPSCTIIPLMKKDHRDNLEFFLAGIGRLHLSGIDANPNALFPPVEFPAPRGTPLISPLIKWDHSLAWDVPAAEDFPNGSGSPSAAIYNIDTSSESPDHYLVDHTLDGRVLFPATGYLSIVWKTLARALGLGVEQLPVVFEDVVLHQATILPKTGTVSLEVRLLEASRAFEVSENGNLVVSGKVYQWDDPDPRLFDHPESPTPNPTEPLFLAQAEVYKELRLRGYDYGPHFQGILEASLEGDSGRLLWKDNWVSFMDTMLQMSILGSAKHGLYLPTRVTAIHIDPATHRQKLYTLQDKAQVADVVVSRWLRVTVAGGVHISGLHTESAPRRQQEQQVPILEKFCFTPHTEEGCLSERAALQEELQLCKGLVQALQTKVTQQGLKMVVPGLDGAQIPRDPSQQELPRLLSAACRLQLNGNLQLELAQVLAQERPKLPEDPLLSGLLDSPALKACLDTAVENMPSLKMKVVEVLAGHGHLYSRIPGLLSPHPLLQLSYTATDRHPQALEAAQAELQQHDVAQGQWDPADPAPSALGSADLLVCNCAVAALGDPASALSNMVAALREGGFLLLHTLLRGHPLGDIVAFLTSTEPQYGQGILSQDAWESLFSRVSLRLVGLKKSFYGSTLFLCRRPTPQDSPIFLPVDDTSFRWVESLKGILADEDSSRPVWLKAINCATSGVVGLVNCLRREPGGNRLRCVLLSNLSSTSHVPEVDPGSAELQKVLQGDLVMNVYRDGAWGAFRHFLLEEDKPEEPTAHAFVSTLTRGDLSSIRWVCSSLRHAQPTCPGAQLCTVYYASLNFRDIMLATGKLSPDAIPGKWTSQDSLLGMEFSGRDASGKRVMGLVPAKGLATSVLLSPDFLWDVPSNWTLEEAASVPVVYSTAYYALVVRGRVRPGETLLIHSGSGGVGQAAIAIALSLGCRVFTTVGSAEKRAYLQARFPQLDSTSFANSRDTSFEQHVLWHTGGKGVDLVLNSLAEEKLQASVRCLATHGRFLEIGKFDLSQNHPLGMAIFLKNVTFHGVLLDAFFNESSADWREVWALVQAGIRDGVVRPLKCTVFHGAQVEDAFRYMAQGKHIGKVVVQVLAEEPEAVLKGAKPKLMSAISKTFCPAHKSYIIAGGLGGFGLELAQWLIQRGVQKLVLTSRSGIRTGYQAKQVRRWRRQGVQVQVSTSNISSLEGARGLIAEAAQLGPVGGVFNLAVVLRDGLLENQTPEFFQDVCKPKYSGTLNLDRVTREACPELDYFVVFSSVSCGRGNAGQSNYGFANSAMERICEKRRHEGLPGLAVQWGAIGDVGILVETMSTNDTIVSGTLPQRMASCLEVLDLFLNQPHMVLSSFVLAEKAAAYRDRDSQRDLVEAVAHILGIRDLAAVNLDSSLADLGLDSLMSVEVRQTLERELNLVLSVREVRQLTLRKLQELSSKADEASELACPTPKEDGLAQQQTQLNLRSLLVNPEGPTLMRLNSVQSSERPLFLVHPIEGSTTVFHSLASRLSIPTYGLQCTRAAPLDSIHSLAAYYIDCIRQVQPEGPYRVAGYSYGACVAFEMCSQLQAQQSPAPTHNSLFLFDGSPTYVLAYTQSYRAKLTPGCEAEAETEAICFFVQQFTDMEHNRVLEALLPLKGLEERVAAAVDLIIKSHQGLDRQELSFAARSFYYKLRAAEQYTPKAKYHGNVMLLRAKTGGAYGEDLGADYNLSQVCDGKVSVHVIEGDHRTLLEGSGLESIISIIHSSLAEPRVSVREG
Bile acid receptor (Homo sapiens), sequence (Q96RI1 whole entry, looked up, the tested form may be a part): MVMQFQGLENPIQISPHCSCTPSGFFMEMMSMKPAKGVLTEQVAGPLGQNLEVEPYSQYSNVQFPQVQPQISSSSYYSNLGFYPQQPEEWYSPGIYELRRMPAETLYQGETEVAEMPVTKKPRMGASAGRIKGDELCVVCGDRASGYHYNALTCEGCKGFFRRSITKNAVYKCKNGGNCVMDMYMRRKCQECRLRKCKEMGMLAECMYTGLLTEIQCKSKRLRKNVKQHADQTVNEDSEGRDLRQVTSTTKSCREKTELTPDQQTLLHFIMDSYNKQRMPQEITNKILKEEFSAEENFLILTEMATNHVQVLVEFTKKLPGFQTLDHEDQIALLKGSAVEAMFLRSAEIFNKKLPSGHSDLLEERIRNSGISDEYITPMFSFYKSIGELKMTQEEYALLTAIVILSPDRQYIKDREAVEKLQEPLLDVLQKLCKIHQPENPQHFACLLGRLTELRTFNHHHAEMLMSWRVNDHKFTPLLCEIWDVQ

O=c1ssc(Cl)c1Cl
active: [1] 11.4 µM
inactive: [2] | [3]

Nc1ccc2ccccc2c1
active: [7] 13.9 µM | [10] 10.6 µM
not listed: [1] | [15] | [16] | [17] | [18] | [19]
inactive: all other assays above

CC(=O)c1ccc(-c2ccccc2)cc1
active: [7] 25.8 µM | [15] 50 µM | [16] 18.9 µM | [18] 36.5 µM
inactive: [6] | [17]

CCOP(=S)(NC(C)C)Oc1ccccc1C(=O)OC(C)C (centres undefined)
inactive: [6] | [17] | [18] | [8]
active: [7] 4.65 µM | [16] 6.94 µM

ClC(Cl)=C(c1ccc(Cl)cc1)c1ccccc1Cl
inactive: [6] | [7] | [15] | [16] | [17] | [18] | [8]

CCCCCCCc1ccc(O)cc1
active: [5] 50 µM
inactive: [5] | [2] | [3] | [9] | [10] | [11] | [12] | [13] | [14]

FC(F)(F)c1ccc(Cl)cc1
inactive: [5] | [2] | [3]

CC1(C)CN=C(NN=C(/C=C/c2ccc(C(F)(F)F)cc2)/C=C/c2ccc(C(F)(F)F)cc2)NC1
inactive: [2] | [3]

CC(C)(C)c1ccc(O)cc1
active: [7] 24.2 µM
not listed: [1] | [4] | [8] | [15] | [16] | [17] | [18]
inactive: all other assays above

Nc1ccc(Cl)cc1
inactive: [5] | [2] | [3] | [6] | [16] | [17] | [9] | [10] | [19] | [11] | [12] | [13] | [14]
active: [5] 2.33 µM | [7] 25.5 µM | [18] 50 µM

Nc1cc2c3c(c1)C(c1ccccc1)=N[C@@H](NC(=O)c1cccnc1)C(=O)N3CC2
active: [6] 27.6 µM | [7] 4.41 µM | [16] 18.3 µM | [17] 76.8 µM | [18] 33.8 µM
not listed: [1] | [4] | [15]
inactive: all other assays above

[N-]=[N+]=[N-]
inactive: [2] | [3] | [9] | [10] | [19] | [12]
active: [11] 74.9 µM | [13] 82.9 µM | [14] 88.5 µM

ClC(Cl)c1ccccc1
inactive: [2] | [3] | [9] | [10] | [19] | [11] | [12] | [13] | [14]

CSC(C)(C)C=NO
inactive: [2] | [3] | [9] | [10] | [11] | [12] | [13] | [14]

Cc1ccc(O)cc1C
not listed: [1] | [2] | [3] | [4] | [15] | [16] | [17] | [18]
inactive: all other assays above

CCOS(=O)(=O)OCC
inactive: [5] | [2] | [3] | [9] | [10] | [19] | [11] | [12] | [13] | [14]

CCOC(=O)c1ccccc1C(=O)OCC
inactive: [5] | [2] | [3] | [9] | [10] | [19] | [11] | [12] | [13] | [14]

CCOP(=S)(Oc1ccc([N+](=O)[O-])cc1)c1ccccc1 (centres undefined)
active: [7] 0.404 µM
not listed: [1] | [4] | [15] | [16] | [17] | [18]
inactive: all other assays above
